Screening results deposited in PubChem BioAssay by National Center for Advancing Translational Sciences (NCATS).
A549 tox – counter-screen for Nrf2 inhibitors: cytotoxicity in A549 cells; A549 ARE-Fluc cells, CellTiter-Fluor viability, 18-24 h; hit rate 0.16% among 390,000; Potency, µM (top dose mostly 46 µM), for the others: at the highest dose activity change, negative = cytotoxicity, most hits filed as inhibitors; also: potency is read from the fitted curve at half-maximal effect; % is scaled to controls: 0 for no effect and ±100 for the full control effect
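A549 ARE-Fluc cells in 5% FBS OPTI-MEM, 5000 cells/well, rested 2 h then exposed to compounds in concentration-response for 18-24 h at 37 °C. Viability by CellTiter-Fluor fluorescence (Ex 405/Em 525) after 30 min; luciferase luminescence (BugLite, 15 min, RT) read afterwards.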
Nrf2 block – Nrf2 pathway inhibition; AID 504444; hit rate 2.1% among 360,000; A549 ARE-Fluc reporter, luciferase luminescence, 18-24 h; Potency, µM (titrated, usually from 46 µM), for the others: top-dose activity change, negative = inhibition, actives largely listed as inhibitors; also: potency is read from the fitted curve at half-maximal effect; % is scaled to controls: 0 for no effect and ±100 for the full control effect; nearly all actives have a fitted effect of over 60% in size
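In this cell-based qHTS, ARE-driven firefly luciferase in A549 cells reports Nrf2 activity; the luminescent signal after BugLite lysis is the measured value, with a prior CellTiter-Fluor read for cell health.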
LDHA inh – blocks human lactate dehydrogenase A. P00338. purified LDHA, NADH/diaphorase-resazurin fluorescence; active compounds read low. activity change, % (values are at about 110 or 230 µM). hit rate 0.15% among 480,000. AID 1347041; in the data active = activity change below about -30%; inconclusive = mostly about -25% to -30%;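 also: plate controls were DMSO wells for no effect and wells without enzyme for full effect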
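Enzyme activity of human lactate dehydrogenase 5 (2 nM; 0.06 mM NADH, 0.2 mM pyruvate, 5 min, RT) is measured via a resazurin/diaphorase fluorescence readout of residual NADH.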
IDH1 R132H inh – blocks human mutant IDH1 R132H enzyme | O75874 | IDH1-R132H enzyme, NADPH consumption, diaphorase/resazurin fluorescence | Potency, µM (highest dose often 76.6 µM), for the others: top-dose activity change, negative = inhibition, actives largely listed as inhibitors | hit rate 0.093% among 390,000; also: potency is read from the fitted curve at half-maximal effect; % is scaled to controls: 0 for no effect and ±100 for the full control effect; nearly all actives have a fitted effect of over 65% in size
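IDH1-R132H (0.5 ug/mL dispensed) in pH 7.5 Tris buffer was preincubated 30 min with compound, then given a substrate mix of 0.016 mM NADPH and 2 mM alpha-KG for 80 min at room temperature; remaining NADPH was read by diaphorase/resazurin fluorescence.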
12-LOX inh – ALOX12 (human) lipoxygenase inhibition; hit rate 1.1% among 580,000; Potency, µM (titrated, usually from 108 µM), inactives show at the highest dose activity change, negative = inhibition, hits mostly inhibitors; purified 12hLO, xylenol orange hydroperoxide absorbance; P18054; AID 1671190; also: potency is read from the fitted curve at half-maximal effect; % is scaled to controls: 0 for no effect and ±100 for the full control effect
Target sequence (P18054 whole entry, looked up): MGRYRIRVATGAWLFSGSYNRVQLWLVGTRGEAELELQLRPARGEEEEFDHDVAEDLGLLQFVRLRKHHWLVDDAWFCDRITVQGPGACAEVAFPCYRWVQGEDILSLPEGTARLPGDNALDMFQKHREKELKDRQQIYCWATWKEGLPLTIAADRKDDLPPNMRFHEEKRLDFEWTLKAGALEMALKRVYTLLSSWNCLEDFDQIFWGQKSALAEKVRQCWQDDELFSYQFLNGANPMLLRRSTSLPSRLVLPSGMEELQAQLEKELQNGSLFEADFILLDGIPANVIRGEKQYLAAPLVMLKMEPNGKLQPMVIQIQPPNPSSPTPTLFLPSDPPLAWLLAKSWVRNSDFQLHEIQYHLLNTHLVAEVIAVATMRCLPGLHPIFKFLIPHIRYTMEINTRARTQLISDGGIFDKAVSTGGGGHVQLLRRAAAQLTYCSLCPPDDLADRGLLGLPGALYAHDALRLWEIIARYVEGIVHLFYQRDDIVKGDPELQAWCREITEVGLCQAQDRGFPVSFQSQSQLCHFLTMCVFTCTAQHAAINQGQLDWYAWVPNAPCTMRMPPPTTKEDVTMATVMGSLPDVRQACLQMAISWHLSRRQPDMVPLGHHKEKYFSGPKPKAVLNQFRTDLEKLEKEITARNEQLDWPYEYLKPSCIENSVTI
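Purified human 12hLO at 150 nM in 25 mM Hepes, 0.01% Triton X-100, pH 7.0, preincubated 15 min at room temperature with compound. Reaction started with 40 uM arachidonic acid, 30 min at room temperature. Hydroperoxide measured by Fe-xylenol orange, 573/405 nm absorbance ratio.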
Nrf2 ARE act – activates Nrf2 signaling. AREc32 ARE-luciferase reporter (MCF7-derived line), luminescence, 24 h. hit rate 0.31% among 410,000. Potency, µM (titrated, usually from 46.1 µM), inactives show at the top dose activation, most hits filed as activators; also: potency is read from the fitted curve at half-maximal effect; % of control where 0% means no effect; nearly all actives have a fitted effect of over 65% in size
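ARE-driven firefly luciferase activity in AREc32 cells measured after a 24 hr compound exposure at 37 deg C, using Steady-Glo reagent and a 30 min room-temperature hold.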
IDH1 autofl – counter-screen for mutant IDH1 inhibitors: fluorescence interference; shares compounds with IDH1 R132H inh; AID 623980; 750 tested, under 10 active; Resorufin detection reagent fluorescence interference, cell-free; inhibition of signal, % at 51.2 µM;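 also: 0% = wells with normal resorufin and full inhibition = wells lacking resorufin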
WT IDH1 inh – selectivity of mutant IDH1 inhibitors: human wild-type IDH1. Potency, µM (doses to about 115 µM), for inactives: at the top dose activity change, negative = inhibition, actives largely listed as inhibitors. shares compounds with IDH1 R132H inh. WT IDH1 enzyme, NADPH diaphorase/resazurin fluorescence. hit rate 9% among 750;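 also: potency is read from the fitted curve at half-maximal effect; 0% = full WT IDH1 enzyme control and full inhibition = no enzyme wells; nearly all actives have a fitted effect of over 55% in size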
IDH1 R132H conf – confirmation of human mutant IDH1 inhibitors. shares compounds with IDH1 R132H inh. IDH1 R132H enzyme, NADPH diaphorase/resazurin fluorescence. Potency, µM (doses to about 76.6 µM), without a hit: at the highest dose activity change, negative = inhibition, hits mostly inhibitors. hit rate 83% among 750; also: potency is read from the fitted curve at half-maximal effect; nearly all actives have a fitted effect of over 50% in size
Starred values were filed as active, the others as inactive; ? = inconclusive; · = no result given; [ ] = remark or other dose. An excerpt weighted towards active compounds, which were near 2.7% of everything screened. Unless noted, calls follow the shape of the dose curve; as a rule, active = well fitted curve in the direction sought with a large enough effect; inconclusive = small, poorly fitted or top-dose-only effect, or another doubt; inactive = no such curve, though single readings can be large; an effect the other way counts as inactive or inconclusive.

SMILES	A549 tox	Nrf2 block	LDHA inh	IDH1 R132H inh	12-LOX inh	Nrf2 ARE act	IDH1 autofl	WT IDH1 inh	IDH1 R132H conf
CCn1c(/C=C/c2ccc(F)cc2)nc2ccccc2c1=O	7%	6%	-13	-7%	18%	22%	·	·	·
COc1ccc(OC)c(-c2nnc3n2N=C(c2ccc(OC)c(OC4CCCC4)c2)CS3)c1	-18%	18µM*	0	·	?	-1%	0	2%	14µM*
O=C(NC1CCCCC1)C(c1ccc(Cl)cc1)N(C(=O)c1cnccn1)c1ccc2c(c1)OCO2 (centres undefined)	3%	8%	1	?	-19%	0%	-7	-11%	?
Cc1ccc2c(c1)c1c3n2CCN(C(=O)CCl)C3CCC1 (centres undefined)	-3%	-16%	3	46µM*	11µM*	?	-1	?	16µM*
CCC(=O)N(CCC1(c2ccccc2OC)CCOC(C(C)C)C1)Cc1ccco1 (centres undefined)	-4%	?	8	?	37%	12%	3	7%	40µM*
O=C1NC[C@H](Cc2ccccc2)N(C[C@H]2CCCN2C[C@H](Cc2ccccc2)N2C[C@H](Cc3ccccc3)N(CCc3ccccc3)C(=O)C2=O)C1=O	?	?	0	?	?	-3%	0	1%	28µM*
Cc1ccc2[nH]cc(CCNC(=O)c3ccc(C(F)(F)F)cc3)c2c1	·	·	3	·	?	·	·	·	·
Cc1ccc(Nc2cc(C)c(C#N)c3nc4ccccc4n23)c(C)c1	-4%	8%	-2	40µM*	-16%	-1%	1	-2%	14µM*
CCC(C)NC(=O)C1CC2CCC1C2 (centres undefined)	·	·	-3	·	-2%	·	·	·	·
Cc1ccc(S(=O)(=O)NCc2ccc(C(=O)N3CCN(c4cc(C)ccc4C)CC3)cc2)cc1	·	·	0	·	?	·	·	·	·
N=c1c(S(=O)(=O)c2ccccc2)cc2c(=O)n3ccccc3nc2n1CC1CCCO1 (centres undefined)	-1%	24%	0	?	?	1%	-2	8%	35µM*
CC(=O)c1c(C)nc(C2CC2)nc1SCC(=O)NC1CC1	·	·	2	·	12%	·	·	·	·
O=C(CSc1nnc(-c2cccc([S+](=O)([O-])N3CCCC3)c2)n1-c1ccccc1)Nc1ccccc1F	·	·	-2	·	·	·	·	·	·
O=C(NC1CCCCC1)C(c1ccco1)N(Cc1cccs1)C(=O)Cn1nnc2ccccc21 (centres undefined)	-13%	10%	3	?	-5%	0%	-3	-2%	11µM*
O=C(NC1CCCC1)C(c1ccccc1)N(C(=O)c1csnn1)c1ccccc1F (centres undefined)	-6%	-14%	-17	?	23%	-1%	-7	-2%	25µM*
Cc1ccc(C(=O)NCCc2c[nH]c3ccc(C)cc23)cc1	·	·	1	·	-20%	·	·	·	·
CN1C=CC2=C(C#N)C(N)C(C#N)(C#N)[C@H](c3ccccc3)[C@H]2C1 (some centres undefined)	-1%	3%	1	?	-7%	-1%	2	38%	?
COc1ccc(-c2n[nH]c3c2C(c2ccc(Cl)cc2Cl)NC3=O)cc1 (centres undefined)	0%	?	-5	?	?	-1%	1	-9%	40µM*
O=C(CCSc1nnc(-c2ccncc2)o1)Nc1ccc(Cl)cc1	1%	-21%	2	1%	2%	2%	·	·	·
CC(=O)Nc1cccc(NC(=O)C(=O)c2cn(CC(=O)N3CCOCC3)c3ccccc23)c1	·	·	2	·	?	·	·	·	·
O=C(NC1CCCCC1)C(c1cccs1)N(C(=O)C(F)(F)F)c1ccccc1 (centres undefined)	-14%	?	-2	?	2%	0%	-12	5%	20µM*
Cc1ccc(NC(=O)C(Nc2ccc3oc(C)nc3c2)c2ccccc2)cc1 (centres undefined)	·	·	10	·	2%	·	·	·	·
CCN(CC)c1ccc(/C=N/NC(=O)Cc2nnc(NC(=O)Nc3ccccc3)s2)cc1	-13%	-10%	-5	4.1µM*	-9%	13%	-8	-8%	6.3µM*
O=C1c2[nH]nc(-c3ccc(Br)cc3)c2C(c2cccc(O)c2)N1c1ccc(Cl)cc1 (centres undefined)	-24%	?	-12	40µM*	-37%	-4%	-6	1%	20µM*
CC(C)(C)OC(=O)NCc1ccc(CNC(=O)c2ncn(Cc3ccccc3)c2C(=O)NCc2ccc(CNC(=O)OC(C)(C)C)cc2)cc1	7%	1%	0	2%	-4%	-1%	·	·	·
SMILES	A549 tox	Nrf2 block	LDHA inh	IDH1 R132H inh	12-LOX inh	Nrf2 ARE act	IDH1 autofl	WT IDH1 inh	IDH1 R132H conf
CCOC(=O)c1ccc(N2C(=O)c3n[nH]c(C)c3C2c2cccc(Br)c2)cc1 (centres undefined)	7%	?	-5	?	-37%	-6%	-7	-1%	25µM*
COc1ccc(-c2cc3nc(C4CCN(C(=O)OC(C)(C)C)CC4)c(C(=O)O)cn3n2)cc1	0%	?	-5	21µM*	-8%	0%	-6	79µM*	16µM*
COc1ncccc1-c1cccc(COc2ccc3c(cnn3CC[S+](C)(=O)[O-])c2)c1	·	·	·	·	-4%[176 µM]	·	·	·	·
O=C(Cn1cc(Br)c(=O)[nH]c1=O)N1CCSCC1	·	·	4	·	2%	·	·	·	·
CC(=O)c1ccc(NC(=O)CN2CCN(CC(=O)Nc3ccc(C(C)=O)cc3)CC2)cc1	3%	10%	1	0%	-4%	0%	·	·	·
CN(C1=C(N2CCCCC2)C(=O)c2ccccc2C1=O)c1ccccc1	-17%	-11%	17	?	0%	0%	-3	2%	?
